# Values quoted from earlier work in PubChem BioAssay AID977611.
# The whole screen tested about 3,900 compounds, of which about 3,900 (100%) were called active. Cut-off not given; nearly all actives show Kd up to about 4200 µM. So high a share suggests a set chosen from earlier hits. The list shows a part of the results. Positions of bridges follow the written chain, without caps; N, C: chain ends. Bridge positions count the residues as written; N and C are the ends. Where a SMILES comes first, the peptide text is derived from it. Non-standard residues stand in square brackets, D forms with d. Square brackets hold non-standard residues; d marks the D form. Residues, ends and D or L forms follow the SMILES beside them. Peptide text beside a SMILES is read from it. Orn(CH(NH2)2) = NC(N)NCCC[C@H](N)C(=O)O
# Assay: PubChem AID 977611
# Details: PDB protein-ligand complexes, literature Kd
compound,measurement,setting,value
OC[C@H]1CNC[C@@H](O[C@H]2O[C@H](CO)[C@@H](O)[C@H](O)[C@@H]2O)[C@@H]1O,Kd,"protein: GLYCOSYL HYDROLASE FAMILY 71 BxGH99, PDB entry 4v27",0.217 µM (active)
O=P(O)(O)OC[C@H]1OC(O[C@@H]2O[C@H](CO)[C@@H](O)[C@H](O)[C@H]2O)[C@H](O)[C@@H](O)[C@@H]1O (some centres undefined),Kd,"protein: trehalose operon repressor, PDB entry 1BYK",10 µM (active)
OC[C@H]1O[C@H](O[C@H]2[C@@H](O)[C@@H](CO)O[C@@H](O[C@H]3[C@H](O)[C@@H](O)[C@H](O)O[C@@H]3CO)[C@@H]2O)[C@H](O)[C@@H](O)[C@H]1O,Kd,"protein: PA-I GALACTOPHILIC LECTIN, PDB entry 2vxj",68 µM (active)
CC(C)C[C@H]1NC(=O)[C@@H](Cc2c[nH]c3ccccc23)NC(=O)[C@@H](CCC(N)=O)NC(=O)[C@@H](Cc2c[nH]c3ccccc23)NC(=O)[C@@H](CCC(=O)O)NC(=O)[C@H]2CCCN2C(=O)[C@@H](Cc2ccc(O)cc2)NC(=O)[C@@H](CC(=O)O)NC(=O)[C@H](NC(=O)[C@@H](C)NC(=O)CNC(=O)[C@H](N)CCCCN)CSSC[C@H](C(=O)N[C@H](C)C(=O)N[C@H](C)C(=O)O)NC1=O,Kd,"protein: gp41 N-peptide, PDB entry 2r5b",0.0025 µM (active)
same,Kd,"protein: gp41 N-peptide, PDB entry 2r5d",7e-05 µM (active)
CC(=O)N[C@@H](C)C(=O)N[C@@H](CC(C)C)C(=O)N[C@H]1CSSC[C@@H](C(=O)N[C@@H](CCC(N)=O)C(=O)N[C@@H](Cc2ccccc2)C(=O)N[C@H](C(=O)N[C@@H](CCC(=O)O)C(N)=O)C(C)C)NC(=O)[C@H](Cc2ccc(O)cc2)NC(=O)[C@H](Cc2c[nH]c3ccccc23)NC(=O)[C@H](CCCNC(N)N)NC(=O)[C@H](CC(=O)O)NC(=O)[C@H](C(C)C)NC(=O)[C@H](CCCNC(N)N)NC(=O)[C@@H]2CCCN2C(=O)[C@H](CC(=O)O)NC(=O)[C@H](CC(=O)O)NC1=O (Ac-ALCDDP[Orn(CH(NH2)2)]VD[Orn(CH(NH2)2)]WYCQFVE-NH2; disulfide 3-13),Kd,"protein: des-gla factor viia (heavy chain), PDB entry 1dva",0.0085 µM (active)
"CC[C@H](C)[C@H](NC(C)=O)C(=O)N[C@@H](CO)C(=O)N[C@@H]1C(=O)N[C@@H](CCCN=C(N)N)C(=O)N[C@H]2CCCCNC(=O)CC[C@@H](C(=O)O)NC(=O)[C@@H]3CCC(=O)OC[C@H](NC(=O)[C@@H]4CCCN4C(=O)[C@H](Cc4ccc(O)cc4)NC2=O)C(=O)N[C@@H](CC(=O)O[C@@H]1C)C(=O)N[C@@H](Cc1c[nH]c2ccccc12)C(=O)N3 (Ac-ISTRKYPSDWEE-OH; ester 3-9, 8-11; lactam 5-12)",Kd,"protein: Bovine Cationic trypsin, PDB entry 4ktu",0.685 µM (active)
C[C@@H]1NC(=O)[C@@H]2CSSC[C@H](NC(=O)CN)C(=O)N[C@@H](CSSC[C@@H](C(N)=O)NC(=O)[C@H](CCCNC(N)N)NC(=O)[C@H](Cc3c[nH]c4ccccc34)NC1=O)C(=O)N[C@@H](CO)C(=O)N[C@@H](CC(=O)O)C(=O)N1CCC[C@H]1C(=O)N[C@@H](CCCNC(N)N)C(=O)N2,Kd,"protein: A-AChBP, PDB entry 2byp",0.00088 µM (active)
CC[C@H](C)[C@H](N)C(=O)N[C@H](C(=O)NCC(=O)NCC(=O)N[C@H]1CSSC[C@@H](C(=O)O)NC(=O)[C@H](CCC(=O)O)NC(=O)[C@H](CCC(=O)O)NC(=O)[C@H](CCCN=C(N)N)NC(=O)[C@H](CC(=O)O)NC(=O)[C@H](CCSC)NC(=O)[C@H](Cc2c[nH]c3ccccc23)NC(=O)[C@H](Cc2ccc(O)cc2)NC(=O)[C@@H]2CCCN2C1=O)[C@@H](C)CC (H-IIGGCPYWMDREEC-OH; disulfide 5-14),Kd,"protein: Hepatocyte growth factor HGF-Beta V495, PDB entry 4o3u",0.4 µM (active)
"CC(C)C[C@H](NC(=O)[C@@H]1CSSC[C@@H]2NC(=O)[C@H](CC(N)=O)NC(=O)[C@@H](N)CSSC[C@H](NC(=O)[C@H](CC(C)C)NC(=O)[C@H](Cc3ccccc3)NC(=O)[C@H]([C@@H](C)O)NC(=O)[C@H](CCC(=O)O)NC(=O)[C@@H]3CCCN3C(=O)[C@H](C)NC(=O)[C@H](CCCCN)NC2=O)C(=O)N[C@@H](Cc2ccc(O)cc2)C(=O)N[C@@H](Cc2c[nH]c3ccccc23)C(=O)N[C@@H](CCCNC(N)N)C(=O)N1)C(=O)N[C@@H](CCC(N)=O)C(=O)N[C@@H](Cc1c[nH]cn1)C(N)=O (H-CNCKAPETFLCYW[Orn(CH(NH2)2)]CLQH-NH2; disulfide 1-11, 3-15)",Kd,"protein: E3 ubiquitin-protein ligase Mdm2, PDB entry 3iux",0.0251 µM (active)
N#Cc1c(O)c2c(-c3ccc(Br)cc3)c(Br)sc2[nH]c1=O,Kd,"protein: 5'-AMP-activated protein kinase catalytic subunit AMPK alpha1-belta1-gamma1, PDB entry 4qfs",0.9 µM (active)
N#Cc1c(O)c2c(-c3ccc(-c4ccccc4O)cc3)c(Cl)sc2[nH]c1=O,Kd,"protein: 5'-AMP-activated protein kinase catalytic subunit AMPK alpha1-belta1-gamma1, PDB entry 4qfr",0.0074 µM (active)
Cc1nc2c(=O)[nH]c(=O)[nH]c2n(C[C@H](O)[C@H](O)[C@H](O)CO)c1=O,Kd,"protein: Major histocompatibility complex class I-related gene protein, PDB entry 4l4v",1.65 µM (active)
CCNc1cc2c(cc1C)C(c1ccccc1C(=O)OCC)c1cc(C)c(NCC)cc1O2,Kd,"protein: Putative regulatory protein, PDB entry 3vvz",26.4 µM (active)
C[C@@H](O)CN1CC2=C(C1)c1ccccc1Nc1ccccc12,Kd,"protein: Renin, PDB entry 4gj9",500 µM (active)
CC[C@H](C)[C@H](NC(=O)CNC(=O)[C@H](CCC(N)=O)NC(=O)[C@@H](NC(=O)[C@H](CC(N)=O)NC(=O)[C@@H](N)CC(=O)O)[C@@H](C)CC)C(=O)N[C@H](C(=O)N[C@@H](CCCCN)C(=O)N1CCC[C@H]1C(=O)N[C@@H](C)C(=O)N[C@H](C(=O)N[C@@H](CCCNC(N)N)C(=O)N[C@@H](CCCNC(N)N)C(=O)N[C@@H](CC(C)C)C(=O)N[C@@H](C)C(=O)N[C@@H](CCCNC(N)N)C(=O)N[C@@H](CCCNC(N)N)C(=O)NCC(=O)O)[C@@H](C)CC)[C@@H](C)O (H-DNIQGITKPAI[Orn(CH(NH2)2)][Orn(CH(NH2)2)]LA[Orn(CH(NH2)2)][Orn(CH(NH2)2)]G-OH),Kd,"protein: Histone-binding protein RBBP7, PDB entry 3cfv",0.9 µM (active)
CC[C@H](C)[C@H](NC(=O)CNC(=O)[C@@H](N)CCC(N)=O)C(=O)N[C@H](C(=O)N[C@@H](CCCCN)C(=O)N1CCC[C@H]1C(=O)N[C@@H](C)C(=O)N[C@H](C(=O)N[C@@H](CCCNC(N)N)C(=O)N[C@@H](CCCNC(N)N)C(=O)N[C@@H](CC(C)C)C(=O)N[C@@H](C)C(=O)N[C@@H](CCCNC(N)N)C(=O)N[C@@H](CCCNC(N)N)C(=O)NCC(=O)O)[C@@H](C)CC)[C@@H](C)O (H-QGITKPAI[Orn(CH(NH2)2)][Orn(CH(NH2)2)]LA[Orn(CH(NH2)2)][Orn(CH(NH2)2)]G-OH),Kd,"protein: Histone-binding protein RBBP7, PDB entry 3cfs",1.1 µM (active)
O[C@@H]1[C@H](O)CO[C@](O)(CO[P+](O)(O)O)[C@H]1O,Kd,"protein: GLUCOKINASE REGULATORY PROTEIN, PDB entry 4bb9",1 µM (active)
O=C(NCCC1C=CCCC1)Nc1ccc2nnsc2c1 (centres undefined),Kd,"protein: Protein arginine N-methyltransferase 3, PDB entry 3smq",9.5 µM (active)
OC[C@H]1O[C@@H](Oc2ccc([C@@H](c3ccc(O)c(Cl)c3)c3ccccc3S(O)(O)O)cc2Cl)[C@H](O)[C@@H](O)[C@H]1O,Kd,"protein: PA-I galactophilic lectin, PDB entry 4lk6",6.3 µM (active)
C/C(=C/C=C/C(C)=C/C(=O)O)Cc1cccc2ccc(C)cc12,Kd,"protein: Retinoic acid receptor RXR-alpha, PDB entry 4poj",0.008 µM (active)
NCc1ccc2occc2c1,Kd,"protein: CATIONIC TRYPSIN, PDB entry 4ab9",466 µM (active)
NC1C=CN([C@@H]2O[C@H](CNC(=O)c3c[nH]c4scc[n+]34)[C@@H](O)[C@H]2O)C(=O)N1 (some centres undefined),Kd,"protein: 2-C-methyl-D-erythritol 2,4-cyclodiphosphate synthase, PDB entry 3q8h",70 µM (active)
NC1C=CN([C@@H]2O[C@H](CO)[C@@H](O)[C@H]2O)C(=O)N1 (some centres undefined),Kd,"protein: Peptidyl-tRNA hydrolase, PDB entry 4jwk",0.00479 µM (active)
O=C(CCN1CCCCC1)N1CCc2[nH]c(=O)c3cc(F)ccc3c2C1,Kd,"protein: Putative ADP-ribosyltransferase Certhrax, PDB entry 4fxq",1.7 µM (active)
C[C@H]1CCC[C@H](C[C@H]2Cc3cc(O)cc(O)c3C(=O)O2)O1,Kd,"protein: Lysine--tRNA ligase, PDB entry 4pg3",0.014 µM (active)
CC[C@H](C)[C@H](NC(=O)[C@H](CO)NC(=O)[C@@H]1CCCN1C(=O)[C@H](C)N)C(=O)N[C@@H](CC(=O)O)C(=O)N[C@@H](CCCNC(N)N)C(=O)N[C@@H](CO)C(=O)N[C@H](C(=O)N[C@@H](CCCCN)C(=O)N1CCC[C@H]1C(=O)N1CCC[C@H]1C(=O)N[C@@H](CC(C)C)C(=O)O)[C@@H](C)O (H-APSID[Orn(CH(NH2)2)]STKPPL-OH),Kd,"protein: Grb2-related adaptor protein 2(C-terminal SH3 domain (SH3C) of Mona/Gads, PDB entry 1oeb",0.118 µM (active)
CC[C@H](C)[C@H](N)C(=O)N[C@@H](CCC(=O)O)C(=O)N[C@@H](CC(C)C)C(=O)N1CCC[C@H]1C(=O)N[C@@H](CCC(=O)O)C(=O)N[C@H](C(=O)N1CCC[C@H]1C(=O)N[C@@H](CO)C(=O)N[C@@H](CCC(=O)O)C(=O)N1CCC[C@H]1C(=O)N[C@@H](CC(C)C)C(=O)N1CCC[C@H]1C(=O)O)C(C)C (H-IELPEVPSEPLP-OH),Kd,"protein: Vacuolar protein sorting-associating protein 4A, PDB entry 2k3w",5.8 µM (active)
CC[C@H](C)[C@H](NC(=O)[C@@H](NC(=O)[C@H](CC(C)C)NC(=O)[C@H](C)NC(=O)[C@@H]1CCCN1C(=O)[C@H](CC(C)C)NC(=O)[C@@H](NC(=O)[C@@H]1CCCN1C(=O)[C@H](CCCCN)NC(=O)[C@H](CCCNC(N)N)NC(=O)[C@H](C)N)C(C)C)[C@@H](C)O)C(=O)N[C@@H](C)C(=O)O (H-A[Orn(CH(NH2)2)]KPVLPALTIA-OH),Kd,"protein: Mitogen-activated protein kinase 1 (R77A, E314A, I255G, C162S mutation), PDB entry 4h3q",8 µM (active)
CC[C@H](C)[C@H](NC(=O)[C@H](CC(C)C)NC(=O)[C@@H]1CCCN1C(=O)[C@@H]1CCCN1C(=O)[C@@H]1CCCN1C(=O)[C@H](CC(N)=O)NC(=O)[C@H](CO)NC(=O)[C@@H](NC(=O)[C@@H](N)[C@@H](C)O)[C@@H](C)CC)C(=O)N[C@@H](CO)C(=O)N[C@@H](CO)C(=O)N[C@@H](C)C(=O)N[C@@H](CCCCN)C(=O)O (H-TISNPPPLISSAK-OH),Kd,"protein: The MYND domain (NHR4) of ETO, PDB entry 2odd",109 µM (active)
H-ELPLVKI-OH,Kd,"protein: Chaperone protein DnaK, PDB entry 4ezz",6.4 µM (active)
H-KPAAVVAPI-OH,Kd,"protein: Ubiquitin ligase SIAH1, PDB entry 2a25",24 µM (active)
CC[C@H](C)[C@H](NC(=O)[C@H](Cc1ccccc1)NC(=O)[C@H](CCCCN)NC(=O)CN)C(=O)N1CCC[C@H]1C(=O)N[C@@H](CO)C(=O)N[C@@H](CCCNC(N)N)C(=O)N1CCC[C@H]1C(=O)N[C@@H](C)C(=O)N1CCC[C@H]1C(=O)N[C@@H](CCCCN)C(=O)N1CCC[C@H]1C(=O)N1CCC[C@H]1C(=O)N[C@@H](CO)C(=O)N[C@@H](CO)C(=O)N[C@@H](C)C(=O)O (H-GKFIPS[Orn(CH(NH2)2)]PAPKPPSSA-OH),Kd,"protein: NAP1-binding protein 2, PDB entry 2lcs",0.2 µM (active)
CC[C@H](C)[C@H](NC(=O)[C@@H](NC(=O)[C@@H](N)CS)[C@@H](C)CC)C(=O)N[C@@H](CO)C(=O)N[C@@H](C)C(=O)N[C@@H](CCSC)C(=O)N1CCC[C@H]1C(=O)N[C@H](C(=O)N[C@@H](CCCCN)C(=O)N[C@@H](CO)C(=O)N[C@@H](CO)C(=O)N[C@@H](CCCNC(N)N)C(=O)N[C@@H](CCCCN)C(=O)N[C@@H](C)C(=O)N[C@@H](CCCCN)C(=O)N[C@@H](CCCCN)C(=O)N1CCC[C@H]1C(=O)N[C@@H](C)C(=O)N[C@@H](CCC(N)=O)C(=O)O)[C@@H](C)O (H-CIISAMPTKSS[Orn(CH(NH2)2)]KAKKPAQ-OH),Kd,"protein: DDEF1 SH3 domain, PDB entry 2rqu",23.6 µM (active)
